Reference: PubChem BioAssay AID1159580 (chemical genetic matrix, 2015)
Among all 5,500 compounds or so, about 2,000 (36%) were called active. About 18% were inconclusive and are not listed. Rule as the data show it: active = normalized growth mostly below about 0.91 (no sharp cut-off); inconclusive = no clear call, values can overlap the other calls; inactive = mostly above about 0.92. The list shows a part of the results.

Experiment: chemical genetic growth profiling, strain panel (AID 1159580);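 also: tested at 20 µM; growth read once vehicle control cultures reached saturation at 30 °C; 1 = growth at the plate median or of vehicle wells; lower values mean less growth of the strain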
Conditions: growth OD

Measured: normalized growth

NC(=O)N/N=C\c1ccc([N+](=O)[O-])o1
inactive: S. cerevisiae deletion strains, locus YJR066W, strain TOR1, stronger effect = lower value 0.911 | S. cerevisiae deletion strains, locus YKL009W, strain mrt4, stronger effect = lower value 0.979 | S. cerevisiae deletion strains, locus YKL068W, stronger effect = lower value 0.994 | S. cerevisiae deletion strains, locus YKL085W, strain MDH1 (second series), stronger effect = lower value 0.987 | S. cerevisiae deletion strains, locus YKL085W, strain MDH1, stronger effect = lower value 0.987 | S. cerevisiae deletion strains, locus YKL160W, strain elf1, stronger effect = lower value 0.983 | S. cerevisiae deletion strains, locus YKL190W, strain CNB1, stronger effect = lower value 1.02 | S. cerevisiae deletion strains, locus YKR001C, strain vps1, stronger effect = lower value 0.95 | S. cerevisiae deletion strains, locus YKR026C, strain gcn3, stronger effect = lower value 1 | S. cerevisiae deletion strains, locus YKR091W, strain srl3, stronger effect = lower value 0.991 | S. cerevisiae deletion strains, locus YLL001W, strain dnm1, stronger effect = lower value 0.995 | S. cerevisiae deletion strains, locus YLL026W, stronger effect = lower value 0.999 | S. cerevisiae deletion strains, locus YLL041C, strain sdh2, stronger effect = lower value 0.995 | S. cerevisiae deletion strains, locus YLR027C, strain aat2, stronger effect = lower value 1 | S. cerevisiae deletion strains, locus YLR039C, strain RIC1, stronger effect = lower value 1.03 | S. cerevisiae deletion strains, locus YLR058C, strain SHM2, stronger effect = lower value 0.994 | S. cerevisiae deletion strains, locus YLR102C, strain apc9, stronger effect = lower value 0.984 | S. cerevisiae deletion strains, locus YLR113W, strain HOG1, stronger effect = lower value 1 | S. cerevisiae deletion strains, locus YLR221C, strain rsa3, stronger effect = lower value 0.975 | S. cerevisiae deletion strains, locus YLR258W, strain gsy2, stronger effect = lower value 0.998 | S. cerevisiae deletion strains, locus YLR262C, strain YPT6 (second series), stronger effect = lower value 1.01 | S. cerevisiae deletion strains, locus YLR262C, strain YPT6, stronger effect = lower value 1.03 | S. cerevisiae deletion strains, locus YLR268W, strain sec22, stronger effect = lower value 0.969 | S. cerevisiae deletion strains, locus YLR320W, strain mms22, stronger effect = lower value 0.98 | S. cerevisiae deletion strains, locus YLR330W, strain CHS5, stronger effect = lower value 0.998 | S. cerevisiae deletion strains, locus YLR342W, strain FKS1 (second series), stronger effect = lower value 1.03 | S. cerevisiae deletion strains, locus YLR342W, strain FKS1, stronger effect = lower value 1 | S. cerevisiae deletion strains, locus YLR357W, strain rsc2, stronger effect = lower value 0.97 | S. cerevisiae deletion strains, locus YLR370C, strain arc18, stronger effect = lower value 0.997 | S. cerevisiae deletion strains, locus YLR371W, strain rom2, stronger effect = lower value 0.986 | S. cerevisiae deletion strains, locus YLR384C, strain iki3, stronger effect = lower value 1.01 | S. cerevisiae deletion strains, locus YLR418C, strain cdc73, stronger effect = lower value 0.904 | S. cerevisiae deletion strains, locus YML016C, strain PPZ1, stronger effect = lower value 1 | S. cerevisiae deletion strains, locus YML032C, strain rad52, stronger effect = lower value 0.938 | S. cerevisiae deletion strains, locus YML120C, strain ndi1, stronger effect = lower value 1.02 | S. cerevisiae deletion strains, locus YML124C, strain tub3, stronger effect = lower value 0.993 | S. cerevisiae deletion strains, locus YMR058W, strain fet3, stronger effect = lower value 0.961 | S. cerevisiae deletion strains, locus YMR078C, strain ctf18, stronger effect = lower value 0.994 | S. cerevisiae deletion strains, locus YMR125W, strain sto1, stronger effect = lower value 0.993 | S. cerevisiae deletion strains, locus YMR129W, stronger effect = lower value 1 | S. cerevisiae deletion strains, locus YMR205C, strain PFK2, stronger effect = lower value 1.02 | S. cerevisiae deletion strains, locus YMR223W, strain ubp8, stronger effect = lower value 0.97 | S. cerevisiae deletion strains, locus YMR231W, strain pep5, stronger effect = lower value 0.993 | S. cerevisiae deletion strains, locus YMR307W, strain GAS1, stronger effect = lower value 1.01 | S. cerevisiae deletion strains, locus YNL067W, strain RPL9B, stronger effect = lower value 1.01 | S. cerevisiae deletion strains, locus YNL071W, strain lat1, stronger effect = lower value 0.99 | S. cerevisiae deletion strains, locus YNL128W, strain TEP1, stronger effect = lower value 1.03 | S. cerevisiae deletion strains, locus YNL153C, strain GIM3, stronger effect = lower value 1.01 | S. cerevisiae deletion strains, locus YNL183C, strain NPR1, stronger effect = lower value 0.919 | S. cerevisiae deletion strains, locus YNL209W, strain ssb2, stronger effect = lower value 0.994 | S. cerevisiae deletion strains, locus YNL233W, strain BNI4, stronger effect = lower value 0.998 | S. cerevisiae deletion strains, locus YNL248C, strain rpa49, stronger effect = lower value 0.967 | S. cerevisiae deletion strains, locus YNL250W, strain rad50, stronger effect = lower value 0.97 | S. cerevisiae deletion strains, locus YNL271C, strain bni1, stronger effect = lower value 0.999 | S. cerevisiae deletion strains, locus YNL298W, strain CLA4, stronger effect = lower value 0.986 | S. cerevisiae deletion strains, locus YNL307C, strain MCK1, stronger effect = lower value 0.995 | S. cerevisiae deletion strains, locus YNL322C, strain KRE1 (second series), stronger effect = lower value 0.997 | S. cerevisiae deletion strains, locus YNR049C, strain mso1, stronger effect = lower value 0.995 | S. cerevisiae deletion strains, locus YNR052C, strain pop2, stronger effect = lower value 0.989 | S. cerevisiae deletion strains, locus YOL006C, strain TOP1, stronger effect = lower value 1.06 | S. cerevisiae deletion strains, locus YOL012C, strain htz1 0.96 | S. cerevisiae deletion strains, locus YOL147C, strain pex11, stronger effect = lower value 0.988 | S. cerevisiae deletion strains, locus YOR001W, strain rrp6, stronger effect = lower value 1.01 | S. cerevisiae deletion strains, locus YOR061W, strain CKA2, stronger effect = lower value 0.994 | S. cerevisiae deletion strains, locus YOR069W, strain VPS5, stronger effect = lower value 1 | S. cerevisiae deletion strains, locus YOR070C, strain gyp1, stronger effect = lower value 0.998 | S. cerevisiae deletion strains, locus YOR080W, strain dia2, stronger effect = lower value 1.01 | S. cerevisiae deletion strains, locus YOR083W, strain WHI5, stronger effect = lower value 0.963 | S. cerevisiae deletion strains, locus YOR106W, strain vam3, stronger effect = lower value 0.983 | S. cerevisiae deletion strains, locus YOR136W, strain idh2, stronger effect = lower value 0.984 | S. cerevisiae deletion strains, locus YOR144C, strain elg1, stronger effect = lower value 0.989 | S. cerevisiae deletion strains, locus YOR184W, strain ser1, stronger effect = lower value 0.989 | S. cerevisiae deletion strains, locus YOR231W, strain MKK1, stronger effect = lower value 0.95 | S. cerevisiae deletion strains, locus YOR265W, strain rbl2, stronger effect = lower value 0.996 | S. cerevisiae deletion strains, locus YOR270C, strain vph1, stronger effect = lower value 0.972 | S. cerevisiae deletion strains, locus YOR290C, strain snf2, stronger effect = lower value 0.986 | S. cerevisiae deletion strains, locus YOR316C, strain cot1, stronger effect = lower value 0.992 | S. cerevisiae deletion strains, locus YPL051W, strain arl3, stronger effect = lower value 0.966 | S. cerevisiae deletion strains, locus YPL078C, strain atp4, stronger effect = lower value 0.991 | S. cerevisiae deletion strains, locus YPL106C, strain sse1, stronger effect = lower value 0.956 | S. cerevisiae deletion strains, locus YPL240C, strain hsp82, stronger effect = lower value 1.01 | S. cerevisiae deletion strains, locus YPL241C, strain CIN2, stronger effect = lower value 1.01 | S. cerevisiae deletion strains, locus YPL256C, strain CLN2, stronger effect = lower value 0.982 | S. cerevisiae deletion strains, locus YPR119W, strain clb2, stronger effect = lower value 0.987 | S. cerevisiae deletion strains, locus YPR141C, strain kar3, stronger effect = lower value 0.993 | S. cerevisiae deletion strains, locus YPR163C, strain tif3, stronger effect = lower value 0.992 | S. cerevisiae deletion strains, locus YPR167C, strain met16, stronger effect = lower value 0.987 | S. cerevisiae deletion strains, strain wtn01, stronger effect = lower value 0.97 | S. cerevisiae strains, strain wild type, stronger effect = lower value 1.03
